From PubChem BioAssay AID463173 (ICCB-Longwood Screening Facility, Harvard Medical School, 2010) come the findings set out here.

About 4,300 (8.3%) of roughly 52,000 compounds were called active. What follows is part of a selection rich in actives, with near analogues and random picks from the rest. A number with no mark means an inactive call. Cut-off read from the data, not from the text of the source: active = survival mostly below about 52% (no sharp cut-off); inactive = mostly above about 56%.

The test has as its system DeltatarO mutant. In words: S. aureus survival, RN4220 and DeltatarO strains – OD600, teichoic acid synthesis inhibitors, primary screen (AID 463173). The settings on record: S. aureus RN4220 wild type/DeltatarO growth, OD600, 18 h, hits give low values, screened at 18.75 µg/mL (by protocol).
For `Cc1ccc(C2=CC(c3ccccc3F)n3c(nc4ccccc43)N2)cc1C` (centres undefined), the survival is 70%.

With `O=C(Nc1ccc2nc(SCC(=O)N3CCOCC3)sc2c1)c1ccc(Cl)cc1`, the survival was 68%. For `O=C(NCCS(=O)(=O)N1CCN(c2ccc(F)cc2)CC1)C(c1ccccc1)c1ccccc1`, the survival was 113%. Next, `CCn1c2ccccc2c2cc(NC(=O)COC)ccc21`: 43% (active); `CC(C)Nc1ccc(-c2nc(-c3ccncc3)no2)cc1[N+](=O)[O-]`: 79%; `CCOC(=O)c1cc(S(=O)(=O)Nc2ccccc2OCC)[nH]n1`: 72%. The value for `COc1ccc(NC(=O)N(Cc2ccco2)C2CCN(C(C)=O)CC2)c(OC)c1` was 88%; that for `O=C(CC1CCCCC1)N1CCN(c2ccccc2)CC1` was 82%; that for `COc1ccc(OCC(=O)N2CCc3ccccc3C2)cc1` was 80%.

For the molecule `CC(C)(C)C(=O)C1C2C3COC(O3)C(=O)C2C2C=Cc3ccccc3N21` (centres undefined), the survival is 124%. The value for `CCC(CC)c1nn2c(=O)cc(COc3ccc(NC(=O)c4ccccc4Cl)cc3)nc2s1` was 94%; that for `COc1cc(OC)c(NC(=O)c2ccc3c(Cl)c4c(nc3c2)CCCC4)cc1Cl` was 85%. Next, `COc1ccc(CCNC(c2ccc(F)cc2)c2nnc(-c3ccccc3Cl)o2)cc1OC` (centres undefined): 57%; `COc1ccc(CN2C(=O)N(c3ccc(F)cc3)C(=O)C2CC(=O)Nc2ccccc2)cc1` (centres undefined): 77%. Take `CCCOC(=O)c1c(NC(=O)C(C)Sc2nc(-c3ccccc3)cc(C(F)(F)F)n2)sc(C(=O)N(C)C)c1C` (centres undefined): the survival was 132%. Next, `O=S1(=O)c2ccccc2N(Cc2ccccc2)c2ccccc21`: 69%; `Cc1ccc(C)c(NC(=O)c2cc(S(=O)(=O)NCc3ccccc3)ccc2F)c1`: 71%; `COC(=O)C(C)Sc1nc2c([nH]c3ccccc32)c(=O)n1-c1ccc(OC)cc1` (centres undefined): 64%. For `O=C(COc1ccc2ccccc2c1)NC1CC(=O)N(c2ccc(F)cc2)C1` (centres undefined), the survival was 69%. On to `CCOc1ccccc1CNc1nc2nc(C)cc(C)n2n1`, for which the survival was 97%.

As for `COc1ccc(-c2nc3ccccc3o2)cc1NC(=O)c1ccc(-c2ccc(Br)cc2)o1`, the survival is 43% (active). For `CCC(C(=O)Nc1cc(-c2cn3cccnc3n2)ccc1C)c1ccccc1` (centres undefined), the survival is 91%. Regarding `CCc1ccc(NC(=O)CN2CCN(Cc3ccccc3)S2(=O)=O)cc1`, the survival is 68%. Next, `CCN(C(=O)Cn1nnc2sc(-c3ccccc3)cc2c1=O)c1cccc(C)c1`: 50% (active); `CCN(CC)S(=O)(=O)c1nnc(NC(=O)COc2ccccc2Cl)s1`: 95%. In the case of `CCC1Oc2ccc(C)cc2N(CC(=O)N(Cc2ccc3c(c2)OCO3)CC2CCCO2)C1=O` (centres undefined), the survival was 96%. Regarding `COc1ccc(Cn2c(CCC(=O)Nc3ccc(OC)c(Cl)c3)nc3cccnc32)cc1`, the survival was 113%. `COc1ccc(-c2nc3sc(CCNC(=O)c4cc(Cl)ccc4OC)c(C)n3n2)cc1`: the survival is 73%. As to `Cc1ccc(C)c(NC(=O)Cn2c(=O)n(CCC(=O)NCc3ccc4c(c3)OCO4)c(=O)c3ccccc32)c1`, the survival was 104%.

As to `Cc1ccc(CNC(=O)c2c(Nc3ccccc3C)sc(C(=O)c3ccc(F)cc3)c2N)cc1`, the survival was 20% (active).

With `COc1ccccc1NC(=O)CCn1cnc2ccccc2c1=O`, the survival was 92%. Next, `COc1ccc(-c2cc3ccc(O)c(CN4CCCC4)c3oc2=O)cc1OC`: 116%; `Cc1cc(C)cc(NC(=O)CCc2c(C)nc3c(c2C)c(=O)n(C)c(=O)n3C)c1`: 64%. The value for `O=C(NC1CCCC1)C(c1ccccc1)N(C(=O)c1ccco1)C1CCCC1` (centres undefined) was 79%; that for `O=C(CCC1N=C2c3ccccc3N=C(SCc3cccc(Cl)c3)N2C1=O)NCCc1ccccc1` (centres undefined) was 63%. Next, `Cc1cc(C)cc(OCCn2c(C3CC(=O)N(c4ccccc4Cl)C3)nc3ccccc32)c1` (centres undefined): 85%; `COc1cccc(NC(=O)/C(C#N)=C\c2cn(Cc3ccc(C)cc3)c3ccccc23)c1`: 90%.

With `COc1ccc(N2CCN(C(=O)c3noc4c3CCCCC4)CC2)cc1`, the survival is 72%. The value for `Cc1ccc(NC(=O)Nc2cc3c(cc2N2CCCCC2)n(C)c(=O)n3C)cc1Cl` was 99%. Consider `COc1ccc(NC(=O)CC2C(=O)N(c3cccc(OC)c3)C(=O)N2Cc2cccnc2)cc1` (centres undefined), for which the survival was 94%.

Consider `Clc1nc(Cl)nc(OCCCOc2nc(Cl)nc(Cl)n2)n1`, for which the survival is 94%. Next, `COc1ccc(CCNC(=O)C(C)n2nc(C)c3sc4ccccc4c3c2=O)cc1OC` (centres undefined): 110%. Next, `CCc1cccc(N2C(=O)CSC23C(=O)Nc2ccccc23)c1` (centres undefined): 85%.

With `Cc1cccc(OCC(=O)Nc2cccc(C(=O)OCc3cc(=O)n4c(C)csc4n3)c2)c1`, the survival is -5% (active). The value for `Cc1ccc(OCCSc2nnc(-c3cccs3)o2)cc1Cl` was 45% (active). Next, `Cc1cccc(NC(=O)CSc2nc(-c3cccs3)nc3cc(=O)[nH]n23)c1`: 87%; `CCOc1ccc(CCNC(=O)CCc2c(C)nc3cc(-c4ccccc4OC)nn3c2C)cc1`: 50% (active); `COc1ccc(-c2cc(C(F)(F)F)nc(SCCC(=O)N3CCN(C)CC3)n2)cc1`: 114%. As to `O=C(NC1CCCCC1)c1ccc(CSc2nc3cccnc3n2Cc2ccc(F)cc2)cc1`, the survival is 25% (active). The value for `CCCCNC(=O)c1c(C)oc2ncn(CC(C)C)c(=O)c12` was 6% (active); that for `CCCCNC(=O)c1ccc2c(c1)N(Cc1ccc(F)cc1)C(=O)c1ccccc1S2=O` (centres undefined) was 65%. Regarding `N#Cc1cn(CC(=O)NCc2ccccc2)c2ccccc12`, the survival was 87%. On to `COc1ccc(C(=O)/C=C\Nc2ccc(S(=O)(=O)N=C(N)N)cc2)cc1OC`, for which the survival is 76%. The value for `CC(=O)Nc1nonc1-c1nnc(SCc2ccccc2Cl)n1C` was 42% (active). Next, `Cc1ccc(C)c(-n2cc(-c3ccccc3)nc2SCC(=O)Nc2ccccc2)c1`: 96%; `COCCCn1c(SCC(=O)N2CC(=O)Nc3ccccc32)nnc1-c1ccoc1C`: 79%. Next, `CC1CCN(c2nc3ccc(C(=O)N4CCN(c5ccccc5)CC4)cc3s2)CC1`: 72%; `COc1ccc(-n2c(SC)nc3sc4c(c3c2=O)CCN(C(C)=O)C4)cc1`: 127%; `Cn1c(=O)c2ccccc2n2c(CCC(=O)N3CCN(c4cccc(Cl)c4)CC3)nnc12`: 82%.

Regarding `CCc1c(C)sc2c1CCN(C(=O)Nc1ccccc1C(=O)OC)C2c1ccc(OC)cc1` (centres undefined), the survival was 92%. Consider `COc1cccc(-c2cn3c(n2)sc2cc(C(=O)NCc4cccs4)ccc23)c1`, for which the survival is 57%.

For `COc1ccc(CCNC(=O)CCCn2c(=O)c3cccn3c3ccc(F)cc32)cc1OC`, the survival was 43% (active). Next, `O=C(NCCS(=O)(=O)N1CCN(c2ccccc2F)CC1)C1CC(=O)N(c2ccc(F)cc2)C1` (centres undefined): 90%; `CCOc1ccc(CCNC(=O)CCn2c(=O)c3cccn3c3ccc(F)cc32)cc1`: 50%; `COCCNc1ccc(-c2nc(-c3ccccn3)no2)cc1[N+](=O)[O-]`: 43% (active). Next, `CCCC(=O)Nc1nnc(S(=O)(=O)N(C)c2ccccc2)s1`: 108%. The value for `Cc1ccc(-n2c(=O)c3ccc(C(=O)NCc4ccco4)cc3n(Cc3ccccc3Cl)c2=O)cc1` was 99%; that for `COC(=O)c1ccc(NC(=O)CCS(=O)(=O)c2ccc(Br)cc2)cc1` was 77%; that for `COc1ccc(NC(=O)C2CCCN(S(=O)(=O)c3ccc4[nH]c(=O)ccc4c3)C2)cc1Cl` (centres undefined) was 82%.

For `CCN(CC)C(=O)c1sc2c(c1C)c(=O)n(CCc1ccccc1)c(=O)n2Cc1ccc(F)cc1Cl`, the survival is 89%. The value for `CCn1cc(C(=O)OCC(=O)Nc2ccc(C)c(Cl)c2)c(=O)c2ccc(C)nc21` was 63% (active); that for `CCOC(=O)CN(Cc1ccccc1)C(C(=O)NC1CCCCC1)c1ccccc1` (centres undefined) was -1% (active). Next, `CN(C)S(=O)(=O)c1ccc(C(=O)NCCSc2c(-c3ccc(Cl)cc3)[nH]c3ccccc23)cc1`: 67%; `COc1ccc(Nc2c(-c3ccc(C)o3)nc3ccc(Cl)cn23)cc1`: 65%; `CCOc1ccccc1NC(=O)c1ccc2c(Cl)c3c(nc2c1)CCCC3`: 35% (active).

With `Cc1ccc(NC(=O)CCCn2c(=O)c3cccn3c3cccnc32)c(C)c1`, the survival was 87%. Next, `Cc1ccc(CNC(=O)c2nnc(Cc3ccc(Cl)cc3)o2)cc1`: 99%. The value for `Cc1cc(C)c(Cn2c(=O)n(Cc3ccccc3)c(=O)c3c(C)c(C)sc32)c(C)c1` was 49%; that for `Cc1ccc(CNC(=O)c2nc(SCc3ccc(C)cc3)ncc2Cl)cc1` was 99%. For `Cc1ccc2nc(CSc3nnc(NC(=O)C(C)C)s3)cc(=O)n2c1`, the survival was -1% (active).

`CCCOc1ccc(C2C(=O)N(C3CCCCCC3)CC(=O)N2CCC2=CCCCC2)cc1OC` (centres undefined): the survival is 119%. In the case of `NC(=O)COc1cccc(-n2cnnn2)c1`, the survival is 63%.

`CCN(CC)C(=O)CSc1nc2cc3c(cc2c(=O)n1CCCC(=O)NCc1ccc(OC)cc1)OCO3`: the survival is 71%.

On to `Oc1c(C(c2ccccc2Cl)N2CCOCC2)sc2nc(-c3ccco3)nn12` (centres undefined), for which the survival is 0% (active). With `CCN(CC)CCOC(=O)c1ccc(NC(=O)CCn2c(=O)oc3ccccc32)cc1`, the survival is 45% (active).

Turning to `CC1C(=NO)C(C)C(c2ccccc2)NC1c1ccccc1` (centres undefined), the survival was 99%. The value for `O=C(Nc1nccs1)c1cccc(C(=O)Nc2nccs2)c1` was 98%; that for `CCc1ccc(C2C(C(=O)Nc3ccccc3OC)=C(C)Nc3c(C(=O)Nc4ccc(C)cc4)cnn32)cc1` (centres undefined) was 68%; that for `COC(=O)c1ccccc1NC(=O)Cc1noc2ccc(C)cc12` was 39% (active). The value for `Cc1cc(C)cc(NC(=O)Cn2nnc(C(=O)NCc3ccccc3Cl)c2N)c1` was 72%; that for `CC(C)CCNC(=O)C1CCC(Cn2c(=O)c3sccc3n(CC(=O)NC(C)C)c2=O)CC1` (centres undefined) was 95%. The value for `COc1ccc(COC(=O)C2=C(C)NC3(O)c4ccccc4C(=O)C23O)cc1` (centres undefined) was 90%; that for `Cc1cccc(N2CCN(C(=O)CN3C(=O)CSc4c3c(C)nn4-c3ccccc3)CC2)c1C` was 83%; that for `CCOc1cc(C(=O)OCc2cc(=O)n3c(C)csc3n2)cc(OCC)c1OCC` was -1% (active).
